In PubChem BioAssay AID1233 (SRMLSC, 2008):
Measured potencies and affinities stand elsewhere. The source made the active and inactive calls.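 The calls were made as follows: active = a dose-response curve fit returns a half-maximal inhibitory concentration, extrapolated values included; inactive = the fit returns no such concentration.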

Target: HMG-CoA reductase [Enterococcus faecalis] (UniProt Q9FD70)
Test: inhibitors of E. faecalis class II HMGR, confirmation, biochemical, Enterococcus faecalis (AID 1233);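 also: 0% = full reaction carrier wells and 100% = background wells lacking mevalonate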
Conditions: purified E. faecalis HMGR, NADPH absorbance 340 nm kinetics; series mostly up to 100 µM; inhibition: at the top concentration

inhibition, inactive:
CC(=O)N1CCN(S(=O)(=O)c2ccc(C)c([N+](=O)[O-])c2)C1C(C)C (stereo unspecified) -2.57%, Cc1ccc(CC(CC(=O)O)C(=O)NC2CCCCC2)cc1 (stereo unspecified) 1.92%, CC(C)NC(=O)CSc1nc2ccccc2n1CC(=O)N(C(C)C)C(C)C -1.57%, O=[N+]([O-])c1ccc(Cl)c(-c2ccc(/C=N/c3c(-c4ccco4)nc4ccccn34)o2)c1 -2.88%, Cc1nnc(SCc2ccccc2Cl)n1CC1CCCO1 (stereo unspecified) -1.03%, Cc1ccc(S(=O)(=O)N(C)Cc2ccc(-c3nnco3)cc2)cc1 -3.48%, COC(=O)c1sccc1-c1ccc(C(=O)Nc2cccnc2)o1 -1.88%, O=C(COC(=O)CCS(=O)(=O)c1ccc(Cl)cc1)NCCc1ccccc1 -1.92%, Cc1ccc(C(=O)c2c(NC(=O)c3ccccc3)sc(C)c2C)cc1 -8.21%, COCc1c(C(=O)Nc2nc(C)cs2)oc2ccccc12 -0.65%, CN(C)C(=O)CSc1n[nH]c(=O)[nH]c1=O -1.34%, COc1ccc(N2CCN(C(=O)C3CCC(Cn4c(=S)[nH]c5ccccc5c4=O)CC3)CC2)cc1 (stereo unspecified) -4.08%, CCOC(=O)c1nnn(-c2ccc(OC)cc2)c1N -6.25%, COc1ccc2cc(C3NC(=O)c4ccccc4N3)c(Cl)nc2c1 (stereo unspecified) -3.73%, C=CCOc1ccc(Br)cc1CNC(C)(C)C -2.42%, Cc1cc(C(=O)N/N=C2\CCCC(=O)C2)c(C)n1-c1ccccc1 -0.06%, Cc1ccsc1/C=C1/NC(=O)N(Cc2ccc(F)cc2)C1=O -7.22%, COc1ccc(CCNC(=O)CCNC(=O)c2ccc(Cl)cc2)cc1OC -6.35%, O=C1OC(c2cccs2)=N/C1=C/c1ccc(-c2cccc(C(=O)O)c2)o1 -3.77%, CN(C)c1ccc(P(=O)(OCc2ccccc2)C(O)c2ccncc2)cc1 (stereo unspecified) -0.24%, COCCCNC(=O)CCCC(=O)NCCCOC -2.96%
